Data from PMC8384837, “Expanding the binding specificity for RNA recognition by a PUF domain”.

These sequences were tested against PUM1 PUF domain R4-PHG (Homo sapiens, UniProt Q14671 828-1176, N971P;Q975G) (assay: yeast three-hybrid, YBZ-1, SC-Leu-His + 0.5 mM 3-AT, 4 days). Details: tags: N-Gal4 AD-HA kept; label: inside an RPR1-promoter hybrid RNA with tandem MS2 sites; ssRNA.
Sequence of PUM1 PUF domain R4-PHG (Q14671 828-1176 N971P/Q975G): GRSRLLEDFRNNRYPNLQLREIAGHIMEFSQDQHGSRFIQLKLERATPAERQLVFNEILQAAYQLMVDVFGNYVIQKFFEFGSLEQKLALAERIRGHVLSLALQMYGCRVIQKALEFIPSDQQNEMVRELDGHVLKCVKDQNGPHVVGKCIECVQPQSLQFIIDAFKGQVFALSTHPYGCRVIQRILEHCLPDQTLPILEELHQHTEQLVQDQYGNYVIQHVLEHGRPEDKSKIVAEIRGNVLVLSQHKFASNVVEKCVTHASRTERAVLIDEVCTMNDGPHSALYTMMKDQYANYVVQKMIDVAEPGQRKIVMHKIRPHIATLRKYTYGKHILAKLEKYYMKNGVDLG
How it was run: (§1)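 The interaction score is the log change in variant frequency from input to selection. Scores were computed in log2 with a pseudocount of 1 for absent variants, using Illumina sequencing of PCR-amplified repeat regions. The input came from four days on SC-Leu and the selection from four days on SC-Leu-His + 0.5 mM 3-AT. The cells were strain YBZ-1 (LexA–MS2 coat fusion, HIS3 reporter) co-expressing Pumilio-1 PUF domain libraries and matching RNA elements from a centromeric plasmid.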
In the case of “GGCUAGAACUAGUGGAUCCCCCGGCGCCCGGCGGCUCGAGCCCGGGUAAGUGUACAUAGUCUGCAUGCCGCCGGGCGCCAUGCCUGCAGGUCGACUCUAGAAAACAUG”, the binding signal is reported as 4.15 log2 enrichment (interaction score). With “GGCUAGAACUAGUGGAUCCCCCGGCGCCCGGCGGCUCGAGCCCGGGUAAGUGUAUAUAGUCUGCAUGCCGCCGGGCGCCAUGCCUGCAGGUCGACUCUAGAAAACAUG” the binding signal was 4.99 log2 enrichment (interaction score). For “GGCUAGAACUAGUGGAUCCCCCGGCGCCCGGCGGCUCGAGCCCGGGUAAGUGUAAAUAGUCUGCAUGCCGCCGGGCGCCAUGCCUGCAGGUCGACUCUAGAAAACAUG”, the binding signal was 4.7 log2 enrichment (interaction score).

These sequences were tested against PUM1 PUF domain R8-KHN (Homo sapiens, UniProt Q14671 828-1176, N1122K;Y1123H;Q1126N) in the same assay as above. Details: tags: N-Gal4 AD-HA kept; label: inside an RPR1-promoter hybrid RNA with tandem MS2 sites; ssRNA.
Sequence of PUM1 PUF domain R8-KHN (Q14671 828-1176 N1122K/Y1123H/Q1126N): as the sequence (Q14671 828-1176 N971P/Q975G) above, with P144N, G148Q, N295K, Y296H, Q299N counted along it
How it was run: as §1
With “GGCUAGAACUAGUGGAUCCCCCGGCGCCCGGCGGCUCGAGCCCGGGUAAGUGUAAAUAGUCUGCAUGCCGCCGGGCGCCAUGCCUGCAGGUCGACUCUAGAAAACAUG” the binding signal was 2.21 log2 enrichment (interaction score). In the case of “GGCUAGAACUAGUGGAUCCCCCGGCGCCCGGCGGCUCGAGCCCGGGUAAGCGUAAAUAGUCUGCAUGCCGCCGGGCGCCAUGCCUGCAGGUCGACUCUAGAAAACAUG”, the binding signal is reported as 5.43 log2 enrichment (interaction score). In the case of “GGCUAGAACUAGUGGAUCCCCCGGCGCCCGGCGGCUCGAGCCCGGGUAAGGGUAAAUAGUCUGCAUGCCGCCGGGCGCCAUGCCUGCAGGUCGACUCUAGAAAACAUG”, the binding signal is reported as 2.46 log2 enrichment (interaction score).

These sequences were tested against PUM1 PUF domain R5-RRT (Homo sapiens, UniProt Q14671 828-1176, C1007R;Q1011T) in the same assay as above. Details: tags: N-Gal4 AD-HA kept; label: inside an RPR1-promoter hybrid RNA with tandem MS2 sites; ssRNA.
Sequence of PUM1 PUF domain R5-RRT (Q14671 828-1176 C1007R/Q1011T): as the sequence (Q14671 828-1176 N971P/Q975G) above, with P144N, G148Q, C180R, Q184T counted along it
How it was run: as §1
With “GGCUAGAACUAGUGGAUCCCCCGGCGCCCGGCGGCUCGAGCCCGGGUAAGUGUGAAUAGUCUGCAUGCCGCCGGGCGCCAUGCCUGCAGGUCGACUCUAGAAAACAUG” the binding signal was 1.02 log2 enrichment (interaction score). In the case of “GGCUAGAACUAGUGGAUCCCCCGGCGCCCGGCGGCUCGAGCCCGGGUAAGUGUCAAUAGUCUGCAUGCCGCCGGGCGCCAUGCCUGCAGGUCGACUCUAGAAAACAUG”, the binding signal is reported as 4.59 log2 enrichment (interaction score). In the case of “GGCUAGAACUAGUGGAUCCCCCGGCGCCCGGCGGCUCGAGCCCGGGUAAGUGUAAAUAGUCUGCAUGCCGCCGGGCGCCAUGCCUGCAGGUCGACUCUAGAAAACAUG”, the binding signal is reported as 0.94 log2 enrichment (interaction score).

These sequences were tested against PUM1 PUF domain R3-IWR (Homo sapiens, UniProt Q14671 828-1176, C935I;R936W;Q939R) in the same assay as above. Details: tags: N-Gal4 AD-HA kept; label: inside an RPR1-promoter hybrid RNA with tandem MS2 sites; ssRNA.
Sequence of PUM1 PUF domain R3-IWR (Q14671 828-1176 C935I/R936W/Q939R): as the sequence (Q14671 828-1176 N971P/Q975G) above, with C108I, R109W, Q112R, P144N, G148Q counted along it
How it was run: as §1
With “GGCUAGAACUAGUGGAUCCCCCGGCGCCCGGCGGCUCGAGCCCGGGUAAGUGUAAGUAGUCUGCAUGCCGCCGGGCGCCAUGCCUGCAGGUCGACUCUAGAAAACAUG” the binding signal was 4.57 log2 enrichment (interaction score). “GGCUAGAACUAGUGGAUCCCCCGGCGCCCGGCGGCUCGAGCCCGGGUAAGUGUAAAUAGUCUGCAUGCCGCCGGGCGCCAUGCCUGCAGGUCGACUCUAGAAAACAUG” was tested, and the binding signal was 3.61 log2 enrichment (interaction score). With “GGCUAGAACUAGUGGAUCCCCCGGCGCCCGGCGGCUCGAGCCCGGGUAAGUGUAAUUAGUCUGCAUGCCGCCGGGCGCCAUGCCUGCAGGUCGACUCUAGAAAACAUG” the binding signal was 3.7 log2 enrichment (interaction score).
